Most compounds without a hit are left out; they make up all but 1.8% or so of the library.
AF4-AF9 inh: inhibitors of AF4 peptide binding to AF9, primary screen, biochemical, AlphaScreen, biotin-AF4 peptide, FLAG-AF9, single point; Protein AF-9 (Homo sapiens), P42568; AID 651704, 2012; 350,000 tested, 0.47% active; inhibition, % at 10 µM;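 active means every replicate reaching a set inhibition limit, whatever the replicate mean, cut at about 25% in these data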;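 further: 0% = plate neutral control median and 100% = total signal loss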
Target sequence (P42568 whole entry, looked up): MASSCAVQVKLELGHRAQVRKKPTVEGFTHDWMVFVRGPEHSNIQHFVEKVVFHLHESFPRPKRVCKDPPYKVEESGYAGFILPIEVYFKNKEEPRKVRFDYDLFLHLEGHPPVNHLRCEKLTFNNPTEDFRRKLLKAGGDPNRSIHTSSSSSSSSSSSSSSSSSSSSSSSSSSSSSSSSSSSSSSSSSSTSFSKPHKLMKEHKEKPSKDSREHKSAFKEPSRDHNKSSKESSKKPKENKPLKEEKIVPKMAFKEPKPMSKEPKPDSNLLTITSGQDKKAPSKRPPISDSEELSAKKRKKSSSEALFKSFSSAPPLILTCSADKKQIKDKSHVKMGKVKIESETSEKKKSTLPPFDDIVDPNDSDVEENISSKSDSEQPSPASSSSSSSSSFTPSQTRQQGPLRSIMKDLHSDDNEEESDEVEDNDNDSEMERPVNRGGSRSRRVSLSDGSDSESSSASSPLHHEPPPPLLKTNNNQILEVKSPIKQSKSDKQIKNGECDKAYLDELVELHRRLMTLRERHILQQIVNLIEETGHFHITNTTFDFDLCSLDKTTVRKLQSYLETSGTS
ERp5 inh: inhibitors of ERp5-driven insulin aggregation, primary screen, biochemical, turbidity, absorbance 650 nm, single point; 90 min; 350,000 tested, 0.05% active; Protein disulfide-isomerase A6 (Homo sapiens), Q15084; inhibition, % at 9.99 µM; AID 651711, 2012;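 active means mean replicate inhibition above about 25%, with every replicate also reaching it, limit read from the data, passing the limit was not always enough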
DENV2 CPE rescue: inhibitors of DENV2 cytopathic effect, primary screen, cell-based, plate reader, single concentration; DENV2-infected cells, cytopathic effect rescue; CPE inhibition, % at 9.99 µM; 350,000 tested, 1.7% active; AID 651640, 2012; in the data active means CPE inhibition above about 20%, passing the limit was not always enough; tested in BHK-21 cells;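 further: 0% = median of neutral control wells and 100% = median of positive control wells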
PDI inh: inhibitors of human PDI, primary screen, biochemical, turbidity, single point, plate reader | Protein disulfide-isomerase (Homo sapiens), P07237 | PDI insulin aggregation turbidity, A650, 90 min | inhibition, % at 10 µM | 350,000 tested, 0.052% active | AID 588391, 2011;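 active means mean inhibition across replicates of 30% or more, whatever share of single replicates reach that level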
ERAP1 inh: human ERAP1 aminopeptidase inhibitors, primary screen, biochemical, single point, plate reader | Endoplasmic reticulum aminopeptidase 1 (Homo sapiens), Q9NZ08 | recombinant ERAP1, Leu-AMC fluorescence, 60 min | inhibition, % at 10.7 µM | 340,000 tested, 0.15% active | AID 652197, 2013;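 active means mean replicate inhibition of at least 30%, or all replicates individually reaching that 30% level; inactive means mean below 30% and not every replicate reaching it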;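 further: 0% = neutral control wells and 100% = L-leucinethiol positive control wells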
The depositor's hits bear a star; nt = not tested or not shown; ! = a repeat was not active.

SMILES	AF4-AF9 inh	ERp5 inh	DENV2 CPE rescue	PDI inh	ERAP1 inh
CNC[C@@H]1Oc2c(NS(=O)(=O)c3ccc(F)cc3)cccc2C(=O)N([C@@H](C)CO)C[C@H]1C	-3	-1	-6	nt	-2
CN=c1scc(-c2cccs2)n1/N=C/c1ccc(O)c(O)c1O	40*	3	5	3	-3
COc1ccc(NC(=O)N(C)C[C@H]2Oc3c(NS(=O)(=O)c4cn(C)cn4)cccc3C(=O)N([C@H](C)CO)C[C@H]2C)cc1	-2	0	0	nt	3
COCCN=C1N[C@@H](c2ccc(Br)cc2)C(C(=O)OC)=C(C)N1Cc1ccccc1	3	4	nt	-2	91*
CO[C@@H]1CN(C)C(=O)c2cc(NC(=O)CC(F)(F)F)ccc2OC[C@H](C)NC[C@@H]1C	8	-3	0	nt	2
CC(C)C[C@@H](CNCC(=O)[C@H](CC(C)C)NC(=O)c1[nH]cnc1C(=O)N[C@@H](C)CN)NC(=O)c1nc[nH]c1C(=O)N[C@@H](CC(=O)O)C(=O)O	1	-4	87*	4	nt
CCOC(=O)c1oc2cccc(O)c2c1CN(Cc1ccccc1)C(C)=O	nt	nt	nt	52*	nt
CC(=O)c1ccc2c3c(cc(C)c2c1)CCCC3	-3	5	25*	-3	-2
Cc1cccc([C@@H]2[C@@H]3C(=O)N(Cc4ccccc4)C(=O)[C@@H]3[C@]3(Cc4ccccc4)C(=O)N(c4ccc(C(F)(F)F)cc4)C(=O)N23)c1	14	0	102*	-3	1
CO[C@@H]1CC[C@@H]2CCOc3c(C#N)cccc3C(=O)N(C)C[C@@H](OC)[C@@H](C)C(=O)N(C)C[C@@H]1O2	1	12	-2	nt	-5
COCC(=O)N1C[C@@H]2[C@H](c3ccccc31)[C@@H](CO)N2C(=O)Nc1ccccc1Cl	0	-3	1	nt	2
O=C(Nc1ccccc1)N1C[C@@H]2[C@H](c3ccccc31)[C@@H](CO)N2Cc1ccccc1Cl	1	3	37*	nt	4
COc1ccc(CN(CCNC(=O)CCCCC(=O)NCCN(Cc2ccc(OC)cc2)C(C)C)C(C)C)cc1	2	1	30*	-15	-3
COc1ccc(/C=N\NC(=O)c2cc(O)c(O)c(O)c2)cc1COc1ccc(C(=O)OCC(C)C)cc1	54*	3	2	0	-1
CC1CCCN(CCOc2cccc(Oc3ccccc3)c2)C1 (stereo unspecified)	7	4	53*	8	-2
NC(=O)C1CCN(CC(O)COc2ccc(-c3ccccc3)cc2)CC1 (stereo unspecified)	2	-1	50*	-8	1
COc1ccccc1CCN=C(N)NS(=O)(=O)c1ccc(F)cc1	2	-5	55*	-5	0
O=C(O)c1ccccc1NS(=O)(=O)c1cccc(-n2sc3ccccc3c2=O)c1	-6	-1	12	-19	99*
COc1ccc2c3c([nH]c2c1)[C@@H](CO)N(C(=O)Nc1ccc(F)cc1)CC31CN(C(=O)Nc2ccc3c(c2)OCO3)C1	2	-1	18	nt	2
CCn1c(CNC(=O)Cc2ccc(OC)cc2)nnc1SCC(=O)c1ccccc1	-10	4	8	2	16
O=C(C[C@H]1CC[C@H]2[C@@H](COC[C@@H](O)CN2C(=O)c2ccc3c(c2)OCO3)O1)NC1CCC1	-1	3	-6	nt	1
Cc1ccc(OCC(=O)Nc2ccc(S(=O)(=O)Nc3cc(C)nc(C)n3)cc2)cc1	-1	-5	17	4	1
O=C(Nc1ccc(C(F)(F)F)cc1)N[C@H]1C=C[C@H](CC(=O)N2CCCCC2)O[C@H]1CO	-4	2	-4	nt	-3
CCS(=O)(=O)Nc1ccc2c(c1)C(=O)N(C)C[C@H](OC)[C@@H](C)CN(Cc1ccccn1)[C@H](C)CO2	-3	4	6	nt	nt
O=C(CC1NCCN(Cc2ccccc2)C1=O)Nc1ccccc1 (stereo unspecified)	0	0	72*	-3	nt

Assay outcomes (PubChem)
